Screening data deposited in PubChem by Broad Institute.
Sampled rows, rich in hits. Any-hit rate of the full collection: about 2.8%.
STAT3 binder – binders of human STAT3 | P40763 | Small molecule microarray, His-STAT3 binding, anti-His fluorescence | calls only | 17,000 tested, 0.2% active;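 active = compounds whose four printed spots each show fluorescence over background unusually high for their array block, chance value under 7%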
NFkB SMM – NF-kappa-B p105 (human) binding. P19838. Small molecule microarray, anti-His fluorescence binding. calls only. 17,000 tested, 1.3% active. AID 624139;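 active = spot fluorescence over background significantly raised, with a chance value under 7% in all four replicate spots of the compound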;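 also: probe protein is his-tagged human p50 processed subunit at 1 µg/ml; raw spot fluorescence signals with no normalization applied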
mut p53 react – restores mutant p53 pathway signaling in SW480 cells | AID 624151 | activation, % at 9.98 µM | 28,000 tested, 1.5% active | SW480 PUMA-promoter luciferase, p53 mutant reactivation; in the data active = activation above about 52%
Myc binder – binders of human c-Myc; P01106; small molecule microarray, His-c-Myc binding, anti-His fluorescence; calls only; 17,000 tested, 1.5% active; AID 624141;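 active = spot fluorescence over background with P-value below 7% in all four replicate spots, showing protein binding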;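 also: score is binary with 100 for all four spots passing and 0 otherwise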
Target sequence (P01106 whole entry, looked up): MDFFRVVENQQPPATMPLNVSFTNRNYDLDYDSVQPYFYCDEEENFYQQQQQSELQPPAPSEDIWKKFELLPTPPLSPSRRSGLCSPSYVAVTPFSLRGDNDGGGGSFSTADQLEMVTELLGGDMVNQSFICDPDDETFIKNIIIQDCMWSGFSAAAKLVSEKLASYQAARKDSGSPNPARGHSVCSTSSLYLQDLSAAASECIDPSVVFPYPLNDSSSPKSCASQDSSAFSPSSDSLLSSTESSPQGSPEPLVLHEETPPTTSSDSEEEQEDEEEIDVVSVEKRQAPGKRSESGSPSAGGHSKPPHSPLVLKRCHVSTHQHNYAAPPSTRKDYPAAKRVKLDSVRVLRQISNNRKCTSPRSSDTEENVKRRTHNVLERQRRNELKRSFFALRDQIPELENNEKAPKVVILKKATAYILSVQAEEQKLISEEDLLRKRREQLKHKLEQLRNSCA
mut p53 SMM – mutant p53 (human) binding | small molecule microarray binding, anti-GST fluorescence | 17,000 tested, 0.4% active | calls only;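 active = compounds whose four printed spots each glow above background more than chance allows, each with a p-value under 7%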
* hit, by the source's call; i = inactive; . = no result shown; + = active, no number.

SMILES	STAT3 binder	NFkB SMM	mut p53 react	Myc binder	mut p53 SMM
O=C(CSc1nc(O)cc(=O)n1-c1ccccc1)N1CCc2ccccc21	i	i	-14	i	+
CCOC(=O)c1c(CSc2nc(C)cc(C)n2)nc2c3ccccc3ccn12	.	.	90*	.	.
C[C@@H]1CCCCO[C@@H](CN(C)C(=O)C2CCCCC2)[C@H](C)CN([C@@H](C)CO)C(=O)c2cc(NS(=O)(=O)c3cccs3)ccc2O1	i	i	-20	i	i
C[C@H](CO)N1C[C@H](C)[C@H](CN(C)C(=O)NC2CCCCC2)Oc2c(NC(=O)Nc3ccc(C(F)(F)F)cc3)cccc2C1=O	i	i	-2	i	i
C[C@H](CO)N1C[C@H](C)[C@H](CN(C)C(=O)C2CCCCC2)OCCCC[C@H](C)Oc2ccc(NS(=O)(=O)c3cccs3)cc2C1=O	+	i	-12	i	i
Cc1ccc(NC(=O)c2c(NC(=O)CN3CCOCC3)sc3c2CCC3)c(C)c1	.	.	-2	.	.
C[C@@H]1CN([C@@H](C)CO)C(=O)Cc2cc(N(C)C)ccc2O[C@H]1CN(C)S(=O)(=O)c1cccs1	i	i	2	+	i
CCOC(=O)c1c(NC(=S)NC(=O)c2ccc(OC)c([N+](=O)[O-])c2)sc2c1CCC2	i	i	-4	+	i
COc1ccc(OC)c(NC(=O)COc2ccc(C(C)(C)C)cc2)c1	.	.	64*	.	.
Cc1ccccc1-c1cc(C(=O)NCCCn2cc(Br)cn2)c2ccccc2n1	i	i	-21	i	i
CC(C)NC(=O)N(C)C[C@@H]1OCCCC[C@@H](C)Oc2ccc(NC(=O)Nc3ccc(C(F)(F)F)cc3)cc2C(=O)N([C@@H](C)CO)C[C@H]1C	i	i	-59	i	i
O=c1cc(-c2ccccc2)oc2cc(O)ccc12	i	i	77*	i	i
COc1ccc(-n2c(SCC(=O)Nc3ccccc3C(F)(F)F)nnc2-c2ccccc2)cc1	.	.	2	.	.
CC(=O)c1cccc(NC(=O)NCc2cccnc2)c1	.	.	-15	.	.
CN1c2ccccc2Oc2nnc(N3CCN(c4ccccc4)CC3)cc21	.	.	95*	.	.
Cc1noc(C)c1NC(=O)Nc1ccc2c(c1)C(=O)N([C@@H](C)CO)C[C@@H](C)[C@@H](CN(C)C(=O)C1CCCCC1)OCCCC[C@@H](C)O2	+	i	1	i	i
O=C(CCCN1C(=O)c2ccccc2C1=O)Nc1ccc(Nc2ccccc2)cc1	.	.	55*	.	.
CC(C)(C)c1ccc(OCC(=O)Nc2ccccc2C(N)=O)c(Br)c1	.	.	85*	.	.
CC#CCOC(=O)C1=CCCN(C)C1	+	+	-11	+	i
C/C=C/C1=C(Cl)C(=O)[C@@H](O)[C@@]1(O)C(=O)OC	i	+	26	i	i
O=C1C(=O)N(Cc2ccco2)C(c2ccccc2)C1C(=O)c1cccs1 (configuration not stated)	.	.	3	.	.
O=C(CN1C(=O)c2cccc3cccc1c23)Nc1ccccc1C(=O)N1CCCC1	.	.	-9	.	.
COc1ccc(CNc2nc(-c3ccc(Cl)cc3)nn2C(=O)c2ccco2)cc1	.	.	87*	.	.
C[C@@H]1CN([C@@H](C)CO)C(=O)Cc2cc(NS(=O)(=O)c3ccc(Cl)cc3)ccc2O[C@@H]1CN(C)C(=O)Nc1ccc(F)cc1	i	+	-5	+	i
CC(Oc1ccccc1)C(=O)Nc1cccc(-c2nnc(-c3ccccc3)o2)c1 (configuration not stated)	i	i	114*	i	i
SMILES	STAT3 binder	NFkB SMM	mut p53 react	Myc binder	mut p53 SMM
Cc1ccc2nc(Nc3nc(CSc4nnc(C)s4)cc(=O)[nH]3)nc(C)c2c1	.	.	54*	.	.
CCOC(=O)c1c(NC(=O)c2ccc(C)c(S(=O)(=O)N3CCCCCC3)c2)sc(C)c1C	.	.	-5	.	.
COc1cc(OC)c(-c2nc(-c3ccccc3)c(-c3cccs3)[nH]2)cc1OC	.	.	-12	.	.
C[C@H]1CCCCO[C@@H](CN(C)C(=O)C2CCCCC2)[C@@H](C)CN([C@@H](C)CO)C(=O)c2cc(NS(=O)(=O)c3ccccc3)ccc2O1	i	i	-10	i	i
COc1cccc(NC(=O)CNC(=O)c2ccccc2)c1	i	i	57*	i	i
C[C@@H]1CCCCO[C@H](CN(C)C(=O)CCC(F)(F)F)[C@@H](C)CN([C@@H](C)CO)C(=O)c2cc(NC(=O)CCC(F)(F)F)ccc2O1	i	i	-6	i	i
O=C(NCc1cccnc1)C(=O)Nc1cccc(Cl)c1Cl	.	.	47	.	.
O=C1O[C@@H](c2ccccc2)[C@@H](c2ccccc2)N2[C@@H](c3ccc(OCCO)cc3)[C@]3(C(=O)Nc4ccccc43)[C@@H](C(=O)N3CCCCCCC3)[C@H]12	i	+	.	+	+
O=C(O)CNS(=O)(=O)c1cc(Cl)c(Cl)cc1Cl	i	+	-5	+	+
CCn1cc(CNC(=O)c2cc(-c3cccnc3)nc3ccc(Br)cc23)c(C)n1	.	.	0	.	.
COc1ccc(Cl)cc1NC(=O)CSc1nnc(-c2cc3cc(Br)ccc3o2)n1C	.	.	52*	.	.
OC(COc1ccccc1Cl)Cn1cnc2ccccc21 (configuration not stated)	.	.	111*	.	.
O=[N+]([O-])c1cccc(COc2ccc(-c3cnc4ccccc4n3)cc2)c1	.	.	63*	.	.
COc1ccc(NC(=O)COc2ccc(Cl)c(C)c2)c([N+](=O)[O-])c1	.	.	74*	.	.
Cn1c(=O)c2c(nc(SCc3nn[nH]n3)n2Cc2ccccc2)n(C)c1=O	i	i	-4	i	i
C=C1CCC2(C(=O)O)CCC3(C)C(=CCC4C5(C)C[C@@H](O)[C@H](O)C(C)(CO)C5CCC43C)C2C1C (some centres not stated)	i	+	12	+	i
OC(COc1ccccc1Cl)Cn1nnc2ccccc21 (configuration not stated)	i	i	66*	i	i
C=C1[C@@H]2CC[C@H]3[C@@]4(C)C(C[C@H](OC(=O)[C@]5(C)O[C@@H]5C)[C@]3(C2)[C@@H]1OC(C)=O)[C@](C)(C(=O)OC)CC[C@H]4OC(C)=O (some centres not stated)	i	i	14	i	i
O=C1O[C@@H](c2ccccc2)[C@@H](c2ccccc2)N2[C@@H](c3ccc(O)cc3)[C@]3(C(=O)Nc4ccc(C#CCCO)cc43)[C@@H](C(=O)N3CCCCCCC3)[C@H]12	i	i	.	i	i
Cc1cccc(C)c1OCC(=O)Nc1ccccc1C#N	i	i	9	i	i
CCOC(=O)c1c(NC(=O)c2ccccc2[N+](=O)[O-])sc2c1CCCCCC2	.	.	1	.	.
Nc1ccc2nc(SCC(=O)Nc3ccc(Oc4ccccc4)cc3)sc2c1	.	.	-4	.	.
CCc1cccc(C)c1NC(=O)CSc1nc2sc3c(c2c(=O)n1C)CCC(C)C3 (configuration not stated)	i	i	-29	i	i
COc1ccc(OCC(=O)Nc2ccc(OC)cc2[N+](=O)[O-])cc1	i	i	98*	i	i
CO[C@H]1/C=C\O[C@@]2(C)Oc3c(C)c(O)c4c(O)c(c(/C=N\N5CCN(C)CC5)c(O)c4c3C2=O)NC(=O)/C(C)=C\C=C/C(C)[C@H](O)[C@@H](C)[C@@H](O)[C@@H](C)[C@@H](OC(C)=O)[C@@H]1C (some centres not stated)	i	+	3	i	i
C[C@H](CO)N1C[C@H](C)[C@@H](CN(C)C(=O)Nc2ccc(C(F)(F)F)cc2)Oc2c(NC(=O)NC3CCCCC3)cccc2C1=O	i	+	3	+	i
